Data reported in the supplement of paper PMC11383364.
± gives the standard deviation of the averaged measurements.

The compounds below were run on SUM149 (assay: percent difference in area under dose-response curve of relative cell number, RPMI vs HPLM; higher = drug relatively more effective in HPLM than RPMI (negative = less effective in HPLM)). Conditions: treatment time: 72 h; dose range: 10-point, 1 nM to 20 µM; media compared: RPMI vs HPLM.

Compound | percent difference in area under dose-response curve
CC(C)n1nc(-c2ccc3oc(N)nc3c2)c2c(N)ncnc21 | 0.531%
CCOC(=O)c1cnc2ccc(-c3cncc(NS(=O)(=O)c4ccccc4)c3)cn12 | -8.07%
COc1cc(O)c(CC=C(C)C)c(O)c1C(=O)/C=C/c1ccc(O)cc1 [Xanthohumol] | -9.86%
C=C1/C(=C\C=C2/CCC[C@]3(C)[C@@H]([C@H](C)/C=C/[C@H](C)C(C)C)CC[C@@H]23)C[C@@H](O)C[C@@H]1O [Doxercalciferol] | -7.1%
COc1ncc(-c2ccc3nccc(-c4ccnnc4)c3c2)cc1NS(=O)(=O)c1ccc(F)cc1F | -12.4%
COc1cc(Br)c(Nc2nc(-c3c(C)nc4ncccn34)cs2)c(Br)c1 | -0.202%
COc1cc([C@@H]2c3cc4c(cc3[C@@H](O[C@@H]3O[C@@H]5CO[C@@H](c6cccs6)O[C@H]5[C@H](O)[C@H]3O)[C@H]3COC(=O)[C@H]23)OCO4)cc(OC)c1O [Teniposide] | -42.7%
COC1=CC(c2cc3ccccc3[nH]2)=N/C1=C\c1[nH]c(C)cc1C [Obatoclax_mesylate] | -8.47%
CCn1c(-c2nonc2N)nc2c(C#CC(C)(C)O)ncc(OC[C@H]3CCCNC3)c21 | 4.22%
CC(/C=C/C(=O)NO)=C\[C@@H](C)C(=O)c1ccc(N(C)C)cc1 [Trichostatin_A] | -9.24%
COc1cc(Nc2ncc3c(n2)-c2ccc(Cl)cc2C(c2c(F)cccc2OC)=NC3)ccc1C(=O)O | -13.5%
Cc1cc(N2CCOCC2)cc2[nH]c(-c3c(NC[C@@H](O)c4cccc(Cl)c4)cc[nH]c3=O)nc12 | -6.07%
Cc1nc(=O)c2cc(CN(C)c3ccc(C(=O)N[C@@H](CCC(=O)O)C(=O)O)s3)ccc2[nH]1 [Raltitrexed] | 0.127 ± 13%
CCC[C@H](NC(=O)/C(C#N)=C/c1cccc(Br)n1)c1ccccc1 | 5.71%
Cc1ccc(C(=O)N(CCCN)[C@@H](c2oc3cc(Cl)ccc3c(=O)c2Cc2ccccc2)C(C)C)cc1 | -42.1%
Cc1ccc(C(=O)N(CCCN)[C@@H](c2nc3cc(Cl)ccc3c(=O)n2Cc2ccccc2)C(C)C)cc1 [Ispinesib] | -43.4%
CS(=O)(=O)N1CCc2c(-c3cnc(N)nc3)nc(N3CCOCC3)nc21 | -3.59%

Compound | percent difference in area under dose-response curve
CSc1cccc(Nc2ncc3cc(-c4c(Cl)cccc4Cl)c(=O)n(C)c3n2)c1 | 11.7%
CC/C(=C(\c1ccccc1)c1ccc(OCCN(C)C)cc1)c1ccccc1 [Tamoxifen_Citrate] | -4.18%
N#CC[C@H](C1CCCC1)n1cc(-c2ncnc3[nH]ccc23)cn1 [Ruxolitinib] | -7.13%
COc1cccc2c1C(=O)c1c(O)c3c(c(O)c1C2=O)C[C@@](O)(C(=O)CO)C[C@@H]3O[C@H]1C[C@H](N)[C@H](O)[C@H](C)O1 [Doxorubicin] | -24.4%
CC(C)CC(=O)Nc1n[nH]c2c1CN(C(=O)C1CCN(C)CC1)C2(C)C | -18.5%
CN1CCN(c2ccc3nc(-c4c(N)c5c(F)cccc5[nH]c4=O)[nH]c3c2)CC1 [Dovitinib] | -0.391%
S=c1nc[nH]c2nc[nH]c12 [6_Mercaptopurine] | -31.7%
C#Cc1cccc(Nc2ncnc3cc(OCCOC)c(OCCOC)cc23)c1 [Erlotinib_HCl] | -0.149%
Cc1cc(Nc2cc(N3CCN(C)CC3)nc(Sc3ccc(NC(=O)C4CC4)cc3)n2)n[nH]1 | -14.9%
CN(C)CCOc1ccc(/C(=C(/CCCl)c2ccccc2)c2ccccc2)cc1 [Toremifene_Citrate] | 2.31%
Cc1cc(=O)oc2c(C=O)c(O)ccc12 | 5.18%
CC(C)(C)c1cnc(CSc2cnc(NC(=O)C3CCNCC3)s2)o1 | -3.83%
CCN(CC)CCCCNc1ncc2cc(-c3cc(OC)cc(OC)c3)c(NC(=O)NC(C)(C)C)nc2n1 | 1.69%
CNC(=O)c1cc(Oc2ccc(NC(=O)Nc3cc(C(C)(C)C)nn3-c3ccc4ncccc4c3)c(F)c2)ccn1 | -8.43%
CC(C)(C)c1cc(C(=O)C(C#N)=NNc2cccc(Cl)c2)no1 | -6.64%
CN(N=O)C(=O)N[C@@H](C=O)[C@@H](O)[C@H](O)[C@H](O)CO [Streptozotocin] | -5.59%
Cc1c(NC(=O)OC[C@@H]2COCCN2)cn2ncnc(Nc3ccc4c(cnn4Cc4cccc(F)c4)c3)c12 | 3.34%
